# Test results reported in publication PMC7862700, “An all-to-all approach to the identification of sequence-specific readers for epigenetic DNA modifications on cytosine”.
# Assays:
# Assay in all cases: DAPPL (digital affinity profiling via proximity ligation, sequencing); 10 mM Tris-HCl pH 7.5, 50 mM NaCl, 1 mM DTT, 4% glycerol, room temperature, 30 min; GST-TFs on glutathione beads, 16-mer random dsDNA library, 0.1% formaldehyde crosslink after washing; high values mean tight binding
# FLI1 = molecular target: T1, FLI1 (Homo sapiens, UniProt Q01543 1-452); details: protein: recombinant; tags: N-terminal GST; dsDNA, one strand shown
# T1 sequence: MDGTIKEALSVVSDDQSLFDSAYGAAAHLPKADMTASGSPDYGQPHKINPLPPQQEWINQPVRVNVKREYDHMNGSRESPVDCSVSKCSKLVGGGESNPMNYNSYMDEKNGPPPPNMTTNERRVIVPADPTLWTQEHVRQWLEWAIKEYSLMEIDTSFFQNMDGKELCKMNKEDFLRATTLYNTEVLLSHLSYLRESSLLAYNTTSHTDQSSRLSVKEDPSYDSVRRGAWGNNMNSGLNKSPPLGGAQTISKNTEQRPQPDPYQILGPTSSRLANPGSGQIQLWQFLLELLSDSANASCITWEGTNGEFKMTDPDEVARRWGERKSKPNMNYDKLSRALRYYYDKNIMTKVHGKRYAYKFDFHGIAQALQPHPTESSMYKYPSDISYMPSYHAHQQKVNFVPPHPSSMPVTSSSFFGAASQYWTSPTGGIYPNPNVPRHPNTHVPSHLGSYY
# In short: (§1)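 GST fusions of human transcription factors were expressed in yeast and captured with glutathione beads. Once given DNA barcodes and pooled alongside a tag-only sample, they were incubated for 30 min at room temperature with 200 nmole of a random double-stranded 16-mer DNA library in Tris/NaCl/DTT/glycerol buffer, then washed, crosslinked (0.1% formaldehyde), proximity-ligated, PCR-amplified and sequenced on an Illumina NextSeq500. The binding signal of each hexamer is its read frequency for a factor divided by its frequency for the tag-only sample.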
# ELK1 = molecular target: T2, ELK1 (Homo sapiens, UniProt P19419 1-428); details: protein: recombinant; tags: N-terminal GST; dsDNA, one strand shown
# T2 sequence: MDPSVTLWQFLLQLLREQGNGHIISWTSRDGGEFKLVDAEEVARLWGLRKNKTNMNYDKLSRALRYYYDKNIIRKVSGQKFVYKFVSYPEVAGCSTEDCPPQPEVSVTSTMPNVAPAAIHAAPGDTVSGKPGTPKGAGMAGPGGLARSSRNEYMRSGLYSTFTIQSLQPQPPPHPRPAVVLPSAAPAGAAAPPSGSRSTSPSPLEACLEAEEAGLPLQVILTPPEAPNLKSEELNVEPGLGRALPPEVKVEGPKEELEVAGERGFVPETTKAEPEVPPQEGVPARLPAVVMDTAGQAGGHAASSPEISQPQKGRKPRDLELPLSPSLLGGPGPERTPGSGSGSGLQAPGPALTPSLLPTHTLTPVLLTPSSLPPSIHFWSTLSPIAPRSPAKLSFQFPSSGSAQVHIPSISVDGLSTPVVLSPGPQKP
# In short: as §1
# GABPA = molecular target: T3, GABPA (Homo sapiens, UniProt Q06546 1-454); details: protein: recombinant; tags: N-terminal GST; dsDNA, one strand shown
# T3 sequence: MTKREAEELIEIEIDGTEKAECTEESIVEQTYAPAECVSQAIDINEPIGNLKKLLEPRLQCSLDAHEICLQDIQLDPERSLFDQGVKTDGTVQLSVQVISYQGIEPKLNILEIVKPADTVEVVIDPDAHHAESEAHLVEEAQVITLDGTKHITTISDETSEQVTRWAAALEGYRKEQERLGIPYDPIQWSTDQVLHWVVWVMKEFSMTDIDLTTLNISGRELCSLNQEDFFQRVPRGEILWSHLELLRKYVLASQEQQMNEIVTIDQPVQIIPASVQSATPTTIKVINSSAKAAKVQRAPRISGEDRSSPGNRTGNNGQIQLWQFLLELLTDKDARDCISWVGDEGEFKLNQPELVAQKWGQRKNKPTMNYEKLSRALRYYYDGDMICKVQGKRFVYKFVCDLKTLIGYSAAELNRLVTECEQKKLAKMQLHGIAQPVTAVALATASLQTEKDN
# In short: as §1
# ERG = molecular target: T4, ERG (Homo sapiens, UniProt P11308 1-479); details: protein: recombinant; tags: N-terminal GST; dsDNA, one strand shown
# T4 sequence: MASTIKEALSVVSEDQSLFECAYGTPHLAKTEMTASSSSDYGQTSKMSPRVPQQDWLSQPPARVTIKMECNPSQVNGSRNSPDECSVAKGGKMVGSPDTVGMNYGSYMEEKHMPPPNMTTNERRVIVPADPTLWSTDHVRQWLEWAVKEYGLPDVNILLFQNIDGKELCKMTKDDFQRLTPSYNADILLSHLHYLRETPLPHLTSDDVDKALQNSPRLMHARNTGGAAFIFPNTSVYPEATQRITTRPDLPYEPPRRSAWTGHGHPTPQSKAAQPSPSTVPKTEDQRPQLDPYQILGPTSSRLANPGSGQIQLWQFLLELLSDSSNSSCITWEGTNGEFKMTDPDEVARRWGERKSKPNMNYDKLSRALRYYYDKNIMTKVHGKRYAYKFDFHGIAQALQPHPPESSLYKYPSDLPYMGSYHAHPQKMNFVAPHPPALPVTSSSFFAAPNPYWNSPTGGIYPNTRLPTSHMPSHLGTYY
# In short: as §1
# ELF1 = ELF1 (Homo sapiens, UniProt P32519 1-619); details: protein: recombinant; tags: N-terminal GST; dsDNA, one strand shown
# In short: as §1
# EHF = molecular target: T5, EHF (Homo sapiens, UniProt Q9NZC4 1-300); details: protein: recombinant; tags: N-terminal GST; dsDNA, one strand shown
# T5 sequence: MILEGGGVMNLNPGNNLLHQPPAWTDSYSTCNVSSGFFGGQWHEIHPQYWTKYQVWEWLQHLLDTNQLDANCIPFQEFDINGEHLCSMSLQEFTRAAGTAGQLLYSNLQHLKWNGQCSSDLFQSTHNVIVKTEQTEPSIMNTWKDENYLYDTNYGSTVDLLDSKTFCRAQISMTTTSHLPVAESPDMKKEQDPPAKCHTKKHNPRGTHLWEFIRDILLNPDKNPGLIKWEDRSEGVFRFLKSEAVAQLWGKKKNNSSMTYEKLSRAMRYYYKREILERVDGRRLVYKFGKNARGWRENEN
# In short: as §1
# SPI1 = SPI1 (Homo sapiens, UniProt P17947 1-270); details: protein: recombinant; tags: N-terminal GST; dsDNA, one strand shown
# In short: as §1
# SPIB = SPIB (Homo sapiens, UniProt Q01892 1-262); details: protein: recombinant; tags: N-terminal GST; dsDNA, one strand shown
# In short: as §1
# ELK3 = molecular target: T6, ELK3 (Homo sapiens, UniProt P41970 1-407); details: protein: recombinant; tags: N-terminal GST; dsDNA, one strand shown
# T6 sequence: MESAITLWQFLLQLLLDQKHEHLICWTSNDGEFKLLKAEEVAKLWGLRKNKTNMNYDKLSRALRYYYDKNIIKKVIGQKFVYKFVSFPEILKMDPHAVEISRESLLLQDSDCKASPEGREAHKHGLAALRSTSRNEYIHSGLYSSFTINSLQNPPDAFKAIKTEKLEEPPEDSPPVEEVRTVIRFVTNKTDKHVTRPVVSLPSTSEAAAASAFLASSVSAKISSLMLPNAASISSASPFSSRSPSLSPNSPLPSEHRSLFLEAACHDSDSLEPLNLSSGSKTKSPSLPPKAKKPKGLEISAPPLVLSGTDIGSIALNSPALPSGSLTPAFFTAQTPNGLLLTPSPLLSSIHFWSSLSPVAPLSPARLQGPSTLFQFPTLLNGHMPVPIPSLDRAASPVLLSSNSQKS
# In short: as §1
# FEV = molecular target: T7, FEV (Homo sapiens, UniProt Q99581 1-238); details: protein: recombinant; tags: N-terminal GST; dsDNA, one strand shown
# T7 sequence: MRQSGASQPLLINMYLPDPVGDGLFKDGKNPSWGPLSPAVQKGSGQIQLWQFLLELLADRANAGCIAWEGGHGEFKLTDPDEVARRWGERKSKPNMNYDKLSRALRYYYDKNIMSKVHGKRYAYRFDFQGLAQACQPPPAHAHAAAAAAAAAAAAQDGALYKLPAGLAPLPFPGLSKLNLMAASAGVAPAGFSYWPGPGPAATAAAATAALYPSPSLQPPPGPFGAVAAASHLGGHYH
# In short: as §1
# ETV5 = ETV5 (Homo sapiens, UniProt P41161 1-510); details: protein: recombinant; tags: N-terminal GST; dsDNA, one strand shown
# In short: as §1
# HSF1 = HSF1 (Homo sapiens, UniProt Q00613 1-529); details: protein: recombinant; tags: N-terminal GST; chain copies: 3; dsDNA, one strand shown
# In short: as §1
# SPIC = molecular target: T8, SPIC (Homo sapiens, UniProt Q8N5J4 1-248); details: protein: recombinant; tags: N-terminal GST; dsDNA, one strand shown
# T8 sequence: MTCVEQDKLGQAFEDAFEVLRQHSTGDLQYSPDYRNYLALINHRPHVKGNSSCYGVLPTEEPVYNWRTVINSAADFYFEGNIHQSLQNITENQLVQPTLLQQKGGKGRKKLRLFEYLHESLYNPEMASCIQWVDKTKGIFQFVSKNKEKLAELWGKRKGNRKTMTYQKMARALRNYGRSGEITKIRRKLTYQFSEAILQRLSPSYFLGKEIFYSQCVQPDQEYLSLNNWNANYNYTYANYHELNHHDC
# In short: as §1
# ELF4 = ELF4 (Homo sapiens, UniProt Q99607 1-663); details: protein: recombinant; tags: N-terminal GST; dsDNA, one strand shown
# In short: as §1
# ELK4 = molecular target: T9, ELK4 (Homo sapiens, UniProt P28324-2 1-405); details: protein: recombinant; tags: N-terminal GST; dsDNA, one strand shown
# T9 sequence: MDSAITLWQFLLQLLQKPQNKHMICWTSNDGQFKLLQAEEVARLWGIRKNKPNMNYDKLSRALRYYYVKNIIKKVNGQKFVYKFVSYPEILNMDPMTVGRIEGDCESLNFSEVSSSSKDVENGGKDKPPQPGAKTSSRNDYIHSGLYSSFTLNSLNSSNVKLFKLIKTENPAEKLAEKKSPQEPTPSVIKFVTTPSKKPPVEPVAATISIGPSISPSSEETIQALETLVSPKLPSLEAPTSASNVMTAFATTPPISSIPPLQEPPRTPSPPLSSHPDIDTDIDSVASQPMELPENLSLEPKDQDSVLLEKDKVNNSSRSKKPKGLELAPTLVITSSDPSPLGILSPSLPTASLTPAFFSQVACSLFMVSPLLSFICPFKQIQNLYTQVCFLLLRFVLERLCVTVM
# In short: as §1
# ETV2 = molecular target: T10, ETV2 (Homo sapiens, UniProt O00321 1-342); details: protein: recombinant; tags: N-terminal GST; dsDNA, one strand shown
# T10 sequence: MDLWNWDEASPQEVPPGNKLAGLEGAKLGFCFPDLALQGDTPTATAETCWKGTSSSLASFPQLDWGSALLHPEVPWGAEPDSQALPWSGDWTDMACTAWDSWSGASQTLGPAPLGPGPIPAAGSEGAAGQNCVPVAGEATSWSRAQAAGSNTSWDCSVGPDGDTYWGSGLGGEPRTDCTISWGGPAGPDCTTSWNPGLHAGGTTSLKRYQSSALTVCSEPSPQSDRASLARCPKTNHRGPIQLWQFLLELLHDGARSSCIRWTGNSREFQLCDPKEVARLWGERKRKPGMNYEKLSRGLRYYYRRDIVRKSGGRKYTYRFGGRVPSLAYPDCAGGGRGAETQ
# In short: as §1
# ELF3 = molecular target: T11, ELF3 (Homo sapiens, UniProt P78545 1-371); details: protein: recombinant; tags: N-terminal GST; dsDNA, one strand shown
# T11 sequence: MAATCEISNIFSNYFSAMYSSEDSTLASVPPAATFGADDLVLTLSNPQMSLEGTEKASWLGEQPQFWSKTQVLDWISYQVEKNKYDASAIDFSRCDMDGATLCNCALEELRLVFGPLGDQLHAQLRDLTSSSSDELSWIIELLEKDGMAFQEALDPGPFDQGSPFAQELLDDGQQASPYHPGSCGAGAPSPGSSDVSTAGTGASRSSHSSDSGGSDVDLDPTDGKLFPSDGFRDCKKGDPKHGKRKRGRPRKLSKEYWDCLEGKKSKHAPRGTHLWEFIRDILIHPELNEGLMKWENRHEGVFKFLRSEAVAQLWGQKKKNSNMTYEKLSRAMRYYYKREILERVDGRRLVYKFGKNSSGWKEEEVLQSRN
# In short: as §1
# CRX = CRX (Homo sapiens, UniProt O43186 1-299); details: protein: recombinant; tags: N-terminal GST; dsDNA, one strand shown
# In short: as §1
# ETV1 = ETV1 (Homo sapiens, UniProt P50549 1-477); details: protein: recombinant; tags: N-terminal GST; dsDNA, one strand shown
# In short: as §1
# HSF1, sequence (Q00613 whole entry): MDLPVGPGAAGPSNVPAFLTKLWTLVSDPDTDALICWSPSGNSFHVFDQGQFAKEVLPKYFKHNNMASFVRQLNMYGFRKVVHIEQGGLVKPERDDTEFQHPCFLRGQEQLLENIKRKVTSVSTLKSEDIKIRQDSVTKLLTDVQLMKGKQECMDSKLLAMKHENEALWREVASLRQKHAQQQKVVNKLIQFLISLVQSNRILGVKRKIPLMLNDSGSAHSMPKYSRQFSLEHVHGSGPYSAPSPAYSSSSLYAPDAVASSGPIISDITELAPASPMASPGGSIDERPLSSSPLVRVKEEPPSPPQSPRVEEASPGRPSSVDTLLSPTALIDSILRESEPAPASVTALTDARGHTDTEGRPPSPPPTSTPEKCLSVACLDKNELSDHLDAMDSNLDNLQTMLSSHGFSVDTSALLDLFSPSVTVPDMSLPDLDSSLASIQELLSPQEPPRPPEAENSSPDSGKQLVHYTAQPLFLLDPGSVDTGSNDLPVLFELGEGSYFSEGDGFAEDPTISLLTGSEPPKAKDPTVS
# ELF1, sequence (P32519 whole entry): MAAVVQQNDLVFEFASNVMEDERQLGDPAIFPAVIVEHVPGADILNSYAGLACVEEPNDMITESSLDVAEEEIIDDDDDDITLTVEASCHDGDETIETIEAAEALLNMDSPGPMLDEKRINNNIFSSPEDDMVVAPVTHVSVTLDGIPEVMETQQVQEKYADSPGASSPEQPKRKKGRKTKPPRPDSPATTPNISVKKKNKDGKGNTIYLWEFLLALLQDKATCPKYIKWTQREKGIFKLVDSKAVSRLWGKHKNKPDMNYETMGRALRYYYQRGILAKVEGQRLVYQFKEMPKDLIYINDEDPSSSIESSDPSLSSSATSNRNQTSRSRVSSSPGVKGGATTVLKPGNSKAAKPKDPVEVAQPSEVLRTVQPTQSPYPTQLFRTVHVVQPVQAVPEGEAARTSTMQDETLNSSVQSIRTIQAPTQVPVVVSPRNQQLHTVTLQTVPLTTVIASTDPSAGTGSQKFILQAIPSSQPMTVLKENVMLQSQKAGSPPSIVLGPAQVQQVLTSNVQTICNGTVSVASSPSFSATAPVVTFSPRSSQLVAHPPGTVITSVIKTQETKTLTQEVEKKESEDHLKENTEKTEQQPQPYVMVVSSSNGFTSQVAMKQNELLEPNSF
# ETV5, sequence (P41161 whole entry): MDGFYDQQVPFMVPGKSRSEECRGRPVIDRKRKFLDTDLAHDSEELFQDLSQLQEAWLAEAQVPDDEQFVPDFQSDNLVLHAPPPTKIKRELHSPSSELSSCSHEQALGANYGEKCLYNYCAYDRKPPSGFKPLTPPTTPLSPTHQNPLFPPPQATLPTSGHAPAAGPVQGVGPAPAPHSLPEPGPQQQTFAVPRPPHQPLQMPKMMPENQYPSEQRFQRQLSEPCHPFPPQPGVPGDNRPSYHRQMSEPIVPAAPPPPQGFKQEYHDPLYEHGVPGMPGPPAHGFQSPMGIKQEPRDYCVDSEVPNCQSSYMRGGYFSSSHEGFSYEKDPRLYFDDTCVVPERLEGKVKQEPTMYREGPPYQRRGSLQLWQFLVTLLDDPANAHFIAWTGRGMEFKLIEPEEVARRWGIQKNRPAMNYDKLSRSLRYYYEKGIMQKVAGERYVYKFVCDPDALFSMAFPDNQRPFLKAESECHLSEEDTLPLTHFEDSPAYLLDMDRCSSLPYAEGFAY
# CRX, sequence (O43186 whole entry): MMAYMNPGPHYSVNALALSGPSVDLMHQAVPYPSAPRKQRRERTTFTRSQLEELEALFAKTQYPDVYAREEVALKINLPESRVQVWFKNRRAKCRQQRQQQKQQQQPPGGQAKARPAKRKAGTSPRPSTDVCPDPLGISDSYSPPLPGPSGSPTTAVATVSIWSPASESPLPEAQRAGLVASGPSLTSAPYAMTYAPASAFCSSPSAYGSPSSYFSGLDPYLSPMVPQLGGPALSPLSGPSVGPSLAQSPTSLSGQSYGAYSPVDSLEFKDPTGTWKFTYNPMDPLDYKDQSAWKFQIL
# ETV1, sequence (P50549 whole entry): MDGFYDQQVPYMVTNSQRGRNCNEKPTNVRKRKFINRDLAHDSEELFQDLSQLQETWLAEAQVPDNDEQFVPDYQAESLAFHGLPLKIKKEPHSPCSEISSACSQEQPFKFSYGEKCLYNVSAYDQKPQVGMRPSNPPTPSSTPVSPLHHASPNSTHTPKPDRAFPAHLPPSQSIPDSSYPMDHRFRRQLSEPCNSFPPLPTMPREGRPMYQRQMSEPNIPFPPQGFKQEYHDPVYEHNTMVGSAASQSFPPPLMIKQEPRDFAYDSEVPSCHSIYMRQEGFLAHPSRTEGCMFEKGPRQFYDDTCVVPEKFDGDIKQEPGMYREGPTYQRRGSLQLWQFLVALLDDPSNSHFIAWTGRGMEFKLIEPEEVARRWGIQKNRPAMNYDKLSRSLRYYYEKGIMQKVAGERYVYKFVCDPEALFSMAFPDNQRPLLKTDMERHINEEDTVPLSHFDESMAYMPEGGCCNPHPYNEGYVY
# SPIB, sequence (Q01892 whole entry): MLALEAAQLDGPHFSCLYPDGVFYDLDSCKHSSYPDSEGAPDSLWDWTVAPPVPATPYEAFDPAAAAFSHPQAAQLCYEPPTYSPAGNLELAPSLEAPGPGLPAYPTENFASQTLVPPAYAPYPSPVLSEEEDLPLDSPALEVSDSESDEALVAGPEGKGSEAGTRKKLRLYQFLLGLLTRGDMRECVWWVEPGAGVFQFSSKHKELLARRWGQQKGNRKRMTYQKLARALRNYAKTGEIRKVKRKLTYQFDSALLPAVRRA
# ELF4, sequence (Q99607 whole entry): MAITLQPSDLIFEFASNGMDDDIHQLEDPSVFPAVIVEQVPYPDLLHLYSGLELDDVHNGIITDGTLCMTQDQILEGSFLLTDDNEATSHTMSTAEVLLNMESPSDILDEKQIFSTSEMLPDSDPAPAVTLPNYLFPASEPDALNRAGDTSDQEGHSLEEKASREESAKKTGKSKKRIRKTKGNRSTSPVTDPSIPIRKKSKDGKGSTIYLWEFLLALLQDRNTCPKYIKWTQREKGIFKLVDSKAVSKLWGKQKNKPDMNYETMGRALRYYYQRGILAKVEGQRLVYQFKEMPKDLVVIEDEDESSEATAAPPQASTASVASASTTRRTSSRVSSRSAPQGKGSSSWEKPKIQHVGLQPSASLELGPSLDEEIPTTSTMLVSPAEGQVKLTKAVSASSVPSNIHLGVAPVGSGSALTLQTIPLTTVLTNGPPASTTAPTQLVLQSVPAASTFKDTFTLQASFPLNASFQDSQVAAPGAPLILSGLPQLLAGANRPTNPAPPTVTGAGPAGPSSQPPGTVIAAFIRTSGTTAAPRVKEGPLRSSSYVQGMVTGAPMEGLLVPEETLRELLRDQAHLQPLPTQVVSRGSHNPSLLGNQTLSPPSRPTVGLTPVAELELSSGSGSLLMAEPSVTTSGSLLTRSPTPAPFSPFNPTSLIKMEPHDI
sequence,measurement,setting,value
TCTCAT,binding signal,FLI1,"1.3 fold enrichment (6-mer frequency, TF over GST control)"
same,binding signal,ELK1,"1.36 fold enrichment (6-mer frequency, TF over GST control)"
same,binding signal,GABPA,"1.34 fold enrichment (6-mer frequency, TF over GST control)"
same,binding signal,ERG,"1.2 fold enrichment (6-mer frequency, TF over GST control)"
same,binding signal,ELF1,"1.36 fold enrichment (6-mer frequency, TF over GST control)"
same,binding signal,EHF,"1.31 fold enrichment (6-mer frequency, TF over GST control)"
same,binding signal,SPI1,"1.37 fold enrichment (6-mer frequency, TF over GST control)"
same,binding signal,SPIB,"1.33 fold enrichment (6-mer frequency, TF over GST control)"
same,binding signal,ELK3,"1.29 fold enrichment (6-mer frequency, TF over GST control)"
same,binding signal,FEV,"1.27 fold enrichment (6-mer frequency, TF over GST control)"
same,binding signal,ETV5,"1.39 fold enrichment (6-mer frequency, TF over GST control)"
same,binding signal,HSF1,"1.29 fold enrichment (6-mer frequency, TF over GST control)"
same,binding signal,SPIC,"1.46 fold enrichment (6-mer frequency, TF over GST control)"
same,binding signal,ELF4,"1.25 fold enrichment (6-mer frequency, TF over GST control)"
same,binding signal,ELK4,"1.37 fold enrichment (6-mer frequency, TF over GST control)"
same,binding signal,ETV2,"1.46 fold enrichment (6-mer frequency, TF over GST control)"
same,binding signal,ELF3,"1.32 fold enrichment (6-mer frequency, TF over GST control)"
same,binding signal,CRX,"1.36 fold enrichment (6-mer frequency, TF over GST control)"
same,binding signal,ETV1,"1.38 fold enrichment (6-mer frequency, TF over GST control)"
